Test results as given in PubChem BioAssay AID1794808 (University of Kansas High Throughput Screening Laboratory, 2022).
Screen size: about 210,000 compounds; about 520 (0.25%) were called active. This is one part of a sample in which actives are shown more often than they occur. A number with no mark means an inactive call. Rule as the data show it: active = inhibition above about 50%; inactive = the rest.

Each compound was assayed on Plasmodium falciparum apicoplast DNA polymerase (apPOL) (assay: Pf-apPOL inhibitors, biochemical, fluorescence (AID 1794808)). Details: Recombinant Pf-apPOL, molecular beacon fluorescence, 1.5 h; at 10 µM; active compounds read high.

SMILES	inhibition
O=C(CCCn1cccc1)Nc1nc(-c2ccco2)cs1	0.6%
COc1ccc(Cl)cc1NC(=O)CN(c1ccccc1)S(=O)(=O)c1ccccc1[N+](=O)[O-]	-6.5%
COc1ccc(-c2cc(=O)n(CCNC(=O)Cn3cnc4ccccc4c3=O)cn2)cc1	-6.7%
COC(=O)c1ccccc1OC1OC(CO)C(O)C(O)C1NC(C)=O (stereo not given)	1.3%
O=C(NCCCN1CCOCC1)c1cc2c(=O)oc3ccccc3c2s1	1.2%
COc1ccccc1OCCNC(=O)CSc1ccc(C(F)(F)F)cc1[N+](=O)[O-]	-0.4%
CC(C)N1CCN(C(=O)c2csc(N3CCN(c4ccccc4)CC3)n2)CC1	-6.1%
Cc1cccc(NS(=O)(=O)c2c(C)n[nH]c2C)c1C	-1.5%
COc1ccccc1OCC(=O)N1CCCCC1CCN1CCCCCC1 (stereo not given)	-10.1%
CCCNc1cc(N2CCC(CCC(=O)NC(C)C)CC2)ncn1	-1.9%
CCCNc1cc(N2CCCC(CCC(=O)Nc3ccc4c(c3)OCCO4)C2)ncn1 (stereo not given)	-2.1%
Cc1ccc(C)c(OCC(=O)Nc2ccccc2C(N)=O)c1	4.8%
CCOc1nn(-c2nc(-c3ccccc3)cc(C(F)(F)F)n2)cc1[N+](=O)[O-]	1.6%
COc1ccccc1N1CCN(CC(=O)Nc2ncc(C)s2)C1=O	-2.4%
O=C(COc1ccc(F)cc1)Nc1nnc(C2CC(=O)N(c3ccccc3)C2)o1 (stereo not given)	4.1%
COCCNC(=O)NCCCc1ccc(N(C)C)cc1	-1.5%
CCOC(=O)c1ccc(NS(=O)(=O)c2c[nH]c(=O)[nH]c2=O)cc1	-10.5%
CCC(=O)N1CCC(COc2ccccc2C(=O)N2CCCCC2)CC1	-0.7%
COc1cc(OC)c(N2C(=O)NC3CC2(C)Oc2ccccc23)cc1Cl (stereo not given)	-6.1%
CN1CCC(N2CCN(C(=O)C3CCc4sc(C(=O)N5CCCC5)cc4C3)CC2)CC1 (stereo not given)	-2.3%
Nc1ccc2nc(SCC(=O)NC3CC3)sc2c1	6.4%
C=CCNC(=O)CCSc1ccc(Cl)cc1	0.6%
O=C(Nc1cccs1)N1CCN(c2ccc(-c3ccco3)nn2)CC1	64.3% (active)
CCNC(=O)c1nsc2ccc(C)cc12	-1.8%

SMILES	inhibition
CCOc1ccc(-c2cc3n(n2)CCCN(C(=O)c2ccccn2)C3)cc1	-2.1%
Cc1cccc(NC(=O)c2cc3c(CO)cnc(C)c3oc2=Nc2ccc3c(c2)OCO3)c1	-0.2%
CCOC(=O)N1CCc2nn(CC(=O)NC(C)CCc3ccccc3)c(=O)cc2C1 (stereo not given)	-4.2%
Cc1cccc(NC(=O)N2CC(c3nc(C)no3)C3(CCOCC3)C2)c1 (stereo not given)	-0.4%
O=C(Nc1ccc(Cl)cc1[N+](=O)[O-])c1ccc(Cl)cc1	-0.2%
COc1ccc(CNC(=O)c2cncc(OC)c2)cc1	0.2%
COc1cccc(/C=c2\sc3nc(=O)c(C)nn3c2=O)c1	1.4%
COc1ccc(C2=NOC(C(=O)N3CCCc4ccccc43)C2)cc1OC (stereo not given)	-3.1%
Cc1ccc2c(c1)C(=O)C(=O)S2	53.9% (active)
c1ccc(-c2nnc(SCc3nc4ccccc4[nH]3)o2)cc1	-3%
COc1ccc(C=C2Oc3c(ccc(O)c3CN3CCCCCC3)C2=O)cc1OC	-19.5%
Cn1nc(-c2nnc(-c3ccccc3Cl)o2)c2c1CCN(C(=O)CCc1ccccc1)C2	-2.8%
Cc1cccc(OCCNC(=O)CSc2ccc(C(F)(F)F)cc2[N+](=O)[O-])c1	-4.3%
Cc1ccc(C(=O)N2CCN(c3ccc(F)c(Cl)c3)C(=O)C2C)cc1 (stereo not given)	69.1% (active)
CCC(CC)C(=O)N1CCN(c2ccc([N+](=O)[O-])cc2)CC1	-4.2%
O=C1CC2(CCN(C(=O)C=Cc3ccccc3)CC2)Oc2ccccc21	-17.9%
CCN(CC)C(=O)C1CCCN(Cc2ccccc2OC)C1 (stereo not given)	-2.5%
O=C(c1ccc(OCC2CCCN(C(=O)c3ccccn3)C2)cc1)N1CCCC1 (stereo not given)	3.1%
Cn1c(=O)c2c(-c3ccccc3)n(-c3cccc([N+](=O)[O-])c3)cc2n(C)c1=O	0.3%
O=C(NC1CCCCC1)c1ccccc1NC(=O)C1COc2ccccc2O1 (stereo not given)	-3.8%
Nc1cc2c(cc1[N+](=O)[O-])OCCOCCOc1ccc([N+](=O)[O-])cc1OCCOCCO2	-0.2%
Cc1cc(Cl)ccc1NC(=O)CCc1ccccc1	52.8% (active)
COc1cc(OC)c(OC)cc1CN1CCCC1c1cc(C)on1 (stereo not given)	3.3%
Fc1ccc(-c2nc(-c3ccc(Cl)cc3)no2)cc1	-2.6%

SMILES	inhibition
CCCCOc1ccccc1/C=c1\sc2ncnn2c1=O	10.1%
Cc1c(Cl)ccc(NC(=O)C2CCCN2S(=O)(=O)c2ccccc2)c1Cl (stereo not given)	-7.1%
C(=Nc1ccccc1-n1cccc1)c1cnc(-c2ccccc2)[nH]1	-2.2%
CNC(=O)CSc1nc2ccccc2[nH]1	-7.9%
O=C(CSc1nnc(NC(=O)c2ccc(Cl)c(Cl)c2)s1)NCc1ccco1	0.7%
O=C(NCCc1ccccc1)C1CCN(CC2CCCCC2)CC1	12.9%
COc1ccc(C(O)=C2C(=O)C(=O)N(CCN3CCOCC3)C2c2ccccc2F)cc1OC (stereo not given)	-2.5%
COc1ccc(C2=NOC(C(=O)NCCc3ccccc3)C2)cc1OC (stereo not given)	-10.3%
Cc1nc(-c2ccncc2)nc2c1CC(=O)N2C1CCCC1	-7.5%
COc1cc(Cl)c(NC(=O)C2CCCN(c3nccc(C)n3)C2)c(OC)c1 (stereo not given)	2.3%
COc1cc(C(=O)Nc2c3c(nn2-c2ccc(C)cc2C)CS(=O)(=O)C3)cc(OC)c1OC	-2.5%
O=C(Cc1ccsc1)N1CCn2cnnc2C1	0.2%
O=C(COc1ccc(Cl)cc1)N1CCC(N2CCCCCC2)CC1	-3.8%
COc1ccccc1C(=O)Oc1ccc2c(c1)OC(=Cc1cccc(OC)c1OC)C2=O	-1.8%
CN1/C(=C/C(=O)c2ccc(I)cc2)Sc2ccccc21	-77.1%
COc1ccc(NS(=O)(=O)c2c(C)cc(C)cc2C)c([N+](=O)[O-])c1	-4%
O=C(NCc1cccc(F)c1)C1CCc2sc(C(=O)N3CCCC3)cc2C1 (stereo not given)	-2.5%
Cc1ccc2c(c1)C(=O)CC(c1cc(Br)cc3c1OCOC3)O2 (stereo not given)	-13.6%
CCN(CC)S(=O)(=O)c1ccc(C(=O)Nc2c3c(nn2-c2ccc(C)cc2)CSC3)cc1	3.5%
CCCCC(NC(C)=O)C(=O)O (stereo not given)	4.1%
CCN1C2=C(C(=O)CCC2)C(c2cc(Br)c(O)c(OC)c2)C2=C1CCCC2=O	1.1%
Cc1cccc(CN2CCCn3nc(C(=O)Nc4ccccc4C)cc3C2=O)c1	-2.2%
CC(=O)N1CCc2ccccc2C1C(=O)NCc1ccc(C)cc1 (stereo not given)	-0.9%
Cc1ccc(-n2c(O)c(C=Nc3cc(Cl)ccc3O)c(=O)[nH]c2=O)cc1	-0.1%

SMILES	inhibition
CCOc1cc(C2C3=C(CCCC3=O)N(CC)C3=C2C(=O)CCC3)cc(Cl)c1O	65.7% (active)
COc1cc(/C=c2\sc3nc(-c4ccc(Cl)cc4)nn3c2=O)cc(OC)c1OC	3.7%
COc1ccc(/C=C2/C(=O)N(c3ccccc3)N=C2C)c(OC)c1	2.6%
O=C1C(Nc2ccccc2)=CC(c2ccc([N+](=O)[O-])cc2)N1c1ccccc1 (stereo not given)	8.9%
O=C(c1ccncc1)N1CCCC(c2nc(-c3ccc(F)cc3)n[nH]2)C1 (stereo not given)	10%
O=C(NCCc1ccccc1)N1CCC(n2c(-c3ccoc3)nc3cccnc32)C1 (stereo not given)	-2%
O=C(NCC1COC2(CCCC2)O1)c1ccccc1[N+](=O)[O-] (stereo not given)	-1.9%
O=C(Nc1ncc(Cc2cccc(C(F)(F)F)c2)s1)c1ccc(-n2cnnn2)cc1	-2.3%
COc1cccc(NC(=O)c2cncc(-c3ccc(F)cc3)c2)c1	1.8%
O=C(CSc1nnc(NC(=O)c2cc(-c3ccco3)on2)s1)NC1CCCC1	60.9% (active)
Cc1ccc(CC(=O)NC2CCN(c3cc(C)cc(C)c3)C2=O)cc1 (stereo not given)	-5.7%
O=C(C=Cc1ccco1)NCC1COC2(CCCCC2)O1 (stereo not given)	-8.3%
CC(=O)N1CCc2cc(N3CC(C(=O)Nc4cccc(F)c4)CC3=O)ccc21 (stereo not given)	-3.7%
CC(C)(C)NC(=O)N1CCC(CNC(=O)C(=O)Nc2cc(F)ccc2F)CC1	-4.8%
Cc1ccc2nc3c(nc2c1)C(=O)c1ccccc1C3=O	-3.7%
Cc1ccc(F)c(NC(=O)CCc2ccccc2)c1	-10.7%
CC(=O)Nc1ccc(C(=O)N2CCN(c3cccc(Cl)c3)CC2)cc1	9.7%
CCN(CC)CCNC(=O)C(=O)NCC1OCCN1S(=O)(=O)c1ccc(F)cc1 (stereo not given)	-1.4%
COc1cc(C(=O)N2CCC(c3noc(-c4cccc(F)c4)n3)CC2)cc(OC)c1OC	0.1%
N/C(=N\OC(=O)CCCc1ccccc1)c1ccc(Cl)cc1	5.3%
CC(C)c1nnc(NC(=O)CCCOc2ccc(Cl)cc2)s1	4.4%
CC(=O)Nc1ccc(-c2ccc(NC(C)=O)c(Cl)c2)cc1Cl	6.6%
CC(C)(C)c1ccc(CC(=O)c2ccc(O)cc2O)cc1	-3.9%
